Assay results reported in PubChem BioAssay (NCI).
The panel holds about 83,000 compounds, 20% with a hit somewhere; the sample as a whole holds those more often.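 Single-dose data. Exposure time 48 hours. Values below 10 considered active.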 Calls of active or inactive are those of the source.

Key:
Assay in all cases: NCI-60 one-dose screen, 48 h (100 = growth as untreated, 0 = no growth, -100 = all killed)
Settings in all cases: 10 µM unless noted
DU-145 prostate = system: DU-145 prostate
K-562 leukemia = system: K-562 leukemia
MALME-3M melanoma = system: MALME-3M melanoma
MDA-MB-231 breast = system: MDA-MB-231 breast
RXF 393 renal = system: RXF 393 renal
SF-268 CNS = system: SF-268 CNS
SF-295 CNS = system: SF-295 CNS
SF-539 CNS = system: SF-539 CNS
UACC-257 melanoma = system: UACC-257 melanoma
M14 melanoma = system: M14 melanoma
HCT-15 colon = system: HCT-15 colon
HT29 colon = system: HT29 colon
SNB-75 CNS = system: SNB-75 CNS
SNB-19 CNS = system: SNB-19 CNS
U251 CNS = system: U251 CNS
PC-3 prostate = system: PC-3 prostate
SK-MEL-5 melanoma = system: SK-MEL-5 melanoma
UACC-62 melanoma = system: UACC-62 melanoma
LOX IMVI melanoma = system: LOX IMVI melanoma
SK-MEL-28 melanoma = system: SK-MEL-28 melanoma

Measured: growth

NC(=O)c1cnc(Nc2cccc(N)c2)nc1NCCCNC(=O)C1CCC1
active: SF-539 CNS 5.4%
inactive: DU-145 prostate 75.9% | K-562 leukemia 52% | MALME-3M melanoma 80.3% | MDA-MB-231 breast 50.1% | RXF 393 renal 21.4% | SF-268 CNS 76.2% | SF-295 CNS 69.3% | UACC-257 melanoma 107% | M14 melanoma 55.4% | HCT-15 colon 101% | HT29 colon 92.9% | SNB-75 CNS 53.8% | SNB-19 CNS 82.8% | U251 CNS 64.8% | PC-3 prostate 72.4% | SK-MEL-5 melanoma 84.6% | UACC-62 melanoma 70% | LOX IMVI melanoma 68.7%

CC1(C)[C@@H](O[C@@H]2OC[C@@H](O[C@@H]3O[C@H](CO)[C@@H](O)[C@H](O)[C@H]3O[C@@H]3OC[C@@H](O)[C@H](O)[C@H]3O)[C@H](O)[C@H]2O[C@@H]2O[C@H](CO)[C@@H](O)[C@H](O)[C@H]2O)CC[C@]2(C)[C@H]3CC[C@]45OC[C@@]6(CC[C@](C)(C=O)C[C@H]64)[C@H](O)C[C@@]5(C)[C@]3(C)CC[C@@H]12
active: DU-145 prostate -82.1% | K-562 leukemia -18% | MALME-3M melanoma -79.8% | MDA-MB-231 breast -59.5% | RXF 393 renal -77.2% | SF-268 CNS -55.1% | SF-295 CNS -89% | SF-539 CNS -22.6% | UACC-257 melanoma -87.1% | M14 melanoma -85% | HCT-15 colon -46.4% | HT29 colon -85.3% | SNB-75 CNS -78.5% | SNB-19 CNS -68.4% | U251 CNS -89.8% | PC-3 prostate -85.1% | SK-MEL-5 melanoma -27.7% | UACC-62 melanoma -71.8% | LOX IMVI melanoma -73.2%

COc1ccc(-c2cc(-c3ccccc3)nc(N3CCN(CCNc4ccnc5cc(Cl)ccc45)CC3)n2)cc1
inactive: SF-295 CNS 82.7% | SNB-75 CNS 83.6% | SNB-19 CNS 72.7% | PC-3 prostate 32.4% | UACC-62 melanoma 62.2%
active: DU-145 prostate -33.4% | K-562 leukemia 0.988% | MALME-3M melanoma -87.7% | MDA-MB-231 breast -82.4% | RXF 393 renal -34.7% | SF-268 CNS -15.1% | SF-539 CNS -40% | UACC-257 melanoma -84.5% | M14 melanoma -70.9% | HCT-15 colon -82% | HT29 colon -67.6% | U251 CNS 0.46% | SK-MEL-5 melanoma -98.6% | LOX IMVI melanoma -95.1% | SK-MEL-28 melanoma -93.1%

C=C(CNCCc1ccc(O)cc1)[C@@H]1CC[C@]2(CO)CC[C@]3(C)[C@H](CC[C@@H]4[C@@]5(C)CCC(=O)C(C)(C)[C@@H]5CC[C@]43C)[C@@H]12
active: K-562 leukemia -26.3% | MALME-3M melanoma -57.3% | MDA-MB-231 breast 1.97% | UACC-257 melanoma -12.8% | M14 melanoma -76.3% | HCT-15 colon 6.17% | HT29 colon -42.5% | U251 CNS -63.9% | SK-MEL-5 melanoma -4.88% | UACC-62 melanoma -29.5% | LOX IMVI melanoma -89.7%
inactive: DU-145 prostate 43.2% | RXF 393 renal 26% | SF-268 CNS 45.9% | SF-295 CNS 84.2% | SF-539 CNS 78.8% | SNB-75 CNS 91.2% | SNB-19 CNS 49% | PC-3 prostate 14.6%

Cc1ccc(-c2nc(N3CCNCC3)c3oc(-c4ccc(C)cc4)nc3n2)cc1
inactive: DU-145 prostate 11.9% | MALME-3M melanoma 93.6% | RXF 393 renal 73.4% | SF-268 CNS 28.5% | SF-295 CNS 108% | SF-539 CNS 95.8% | UACC-257 melanoma 103% | SNB-75 CNS 89% | SNB-19 CNS 39.1% | SK-MEL-5 melanoma 96.5% | UACC-62 melanoma 95.4%
active: K-562 leukemia -75% | MDA-MB-231 breast -72.1% | M14 melanoma -94.3% | HCT-15 colon -88% | HT29 colon -94.7% | U251 CNS -98.5% | PC-3 prostate -90.2% | LOX IMVI melanoma -79.6%

O=C1/C=C/[C@@H](O)[C@@H]2C[C@@H](O)C[C@H]2/C=C/CCC[C@@H](O)CCO1
inactive: DU-145 prostate 105% | K-562 leukemia 105% | MALME-3M melanoma 60.9% | MDA-MB-231 breast 113% | RXF 393 renal 52.4% | SF-268 CNS 85.6% | SF-295 CNS 89.2% | SF-539 CNS 101% | UACC-257 melanoma 49.3% | M14 melanoma 77.8% | HCT-15 colon 107% | HT29 colon 91.6% | SNB-75 CNS 41.2% | SNB-19 CNS 104% | U251 CNS 92.3% | PC-3 prostate 90.6% | SK-MEL-5 melanoma 22.9% | UACC-62 melanoma 110% | LOX IMVI melanoma 94.7% | SK-MEL-28 melanoma 28.7%

O=S(=O)(Oc1ccc(Br)cc1)c1ccc(Cl)cc1
inactive: DU-145 prostate 93.8% | K-562 leukemia 108% | MALME-3M melanoma 85.5% | MDA-MB-231 breast 117% | RXF 393 renal 114% | SF-268 CNS 99.2% | SF-295 CNS 94.6% | SF-539 CNS 110% | UACC-257 melanoma 118% | M14 melanoma 94.3% | HCT-15 colon 97.6% | HT29 colon 99% | SNB-75 CNS 121% | SNB-19 CNS 103% | U251 CNS 106% | PC-3 prostate 91.7% | SK-MEL-5 melanoma 101% | UACC-62 melanoma 98.6% | LOX IMVI melanoma 95.1%

Ic1ccccc1I
inactive: DU-145 prostate 116% | K-562 leukemia 103% | MALME-3M melanoma 131% | MDA-MB-231 breast 111% | RXF 393 renal 100% | SF-268 CNS 111% | SF-295 CNS 106% | SF-539 CNS 104% | UACC-257 melanoma 88.3% | M14 melanoma 94.3% | HCT-15 colon 99.8% | HT29 colon 107% | SNB-75 CNS 88.3% | SNB-19 CNS 103% | U251 CNS 99% | PC-3 prostate 99.7% | SK-MEL-5 melanoma 102% | UACC-62 melanoma 97.3% | LOX IMVI melanoma 102%

O=C(/C=C/c1ccccc1)c1ccc(Nc2nc(Nc3ccc(F)cc3)nc(Nc3ccc(Cl)cc3)n2)cc1
inactive: DU-145 prostate 97.7% | K-562 leukemia 70.9% | MALME-3M melanoma 109% | MDA-MB-231 breast 81.5% | RXF 393 renal 134% | SF-268 CNS 88.1% | SF-295 CNS 69.3% | SF-539 CNS 97.2% | UACC-257 melanoma 110% | M14 melanoma 81.2% | HCT-15 colon 86.7% | HT29 colon 83.5% | SNB-75 CNS 95% | SNB-19 CNS 101% | U251 CNS 78.9% | PC-3 prostate 74.5% | SK-MEL-5 melanoma 79% | UACC-62 melanoma 100% | LOX IMVI melanoma 85.1% | SK-MEL-28 melanoma 90.9%

N[C@H]1CCC[C@@H]1NCCCCN1C(=O)c2cccc3cc([N+](=O)[O-])cc(c23)C1=O
inactive: DU-145 prostate 29.9% | K-562 leukemia 25.2% | MALME-3M melanoma 73% | MDA-MB-231 breast 39.5% | RXF 393 renal 44.1% | SF-268 CNS 36.5% | SF-295 CNS 66.6% | SF-539 CNS 38.1% | UACC-257 melanoma 72.7% | M14 melanoma 76.8% | HCT-15 colon 63.5% | HT29 colon 14.2% | SNB-75 CNS 46.7% | SNB-19 CNS 46.2% | U251 CNS 42.1% | PC-3 prostate 40.7% | SK-MEL-5 melanoma 70.2% | UACC-62 melanoma 72.2% | LOX IMVI melanoma 22.8%

N#Cc1c(-c2ccccc2)nc(SCc2nnc(-c3ccc(Cl)cc3)o2)[nH]c1=O
inactive: DU-145 prostate 108% | K-562 leukemia 84.1% | MALME-3M melanoma 88.9% | MDA-MB-231 breast 103% | RXF 393 renal 106% | SF-268 CNS 100% | SF-295 CNS 89.5% | SF-539 CNS 104% | UACC-257 melanoma 94.7% | M14 melanoma 92.1% | HCT-15 colon 101% | HT29 colon 94.1% | SNB-75 CNS 93.9% | SNB-19 CNS 100% | U251 CNS 81% | PC-3 prostate 61.5% | SK-MEL-5 melanoma 99.5% | UACC-62 melanoma 98.5% | LOX IMVI melanoma 94.1%

Nc1nc(N)c(N=Nc2ccccc2)c(-c2ccccc2)n1
inactive: DU-145 prostate 76.8% | K-562 leukemia 77.1% | MALME-3M melanoma 77.4% | MDA-MB-231 breast 49.9% | RXF 393 renal 24.9% | SF-268 CNS 58% | SF-295 CNS 54.2% | SF-539 CNS 47.4% | UACC-257 melanoma 90.8% | M14 melanoma 84.5% | HCT-15 colon 58.6% | HT29 colon 51.1% | SNB-19 CNS 69.5% | U251 CNS 72.4% | PC-3 prostate 35.8% | SK-MEL-5 melanoma 46.9% | UACC-62 melanoma 41.4% | LOX IMVI melanoma 42.6%
active: SNB-75 CNS -0.588%

O=C(NNC(=O)c1nc2cc(F)ccc2n2cccc12)c1cnccn1
inactive: DU-145 prostate 44.5% | K-562 leukemia 18.2% | MALME-3M melanoma 37.7% | MDA-MB-231 breast 37.4% | RXF 393 renal 66.4% | SF-268 CNS 34.8% | SF-295 CNS 21.6% | SF-539 CNS 29.6% | UACC-257 melanoma 53.6% | M14 melanoma 23.4% | HCT-15 colon 24.3% | HT29 colon 31.2% | SNB-75 CNS 77.1% | SNB-19 CNS 33% | U251 CNS 20.3% | PC-3 prostate 43.7% | SK-MEL-5 melanoma 42.7% | UACC-62 melanoma 19.6% | LOX IMVI melanoma 26.7%

O=C(NC(Cc1nnc2n(Cc3ccccc3)c(=O)c3c4c(sc3n12)CCCC4)c1ccccc1)c1ccccc1 (stereo not given)
inactive: DU-145 prostate 115% | K-562 leukemia 91% | MALME-3M melanoma 103% | MDA-MB-231 breast 94% | RXF 393 renal 79.4% | SF-268 CNS 89.5% | SF-295 CNS 108% | SF-539 CNS 111% | UACC-257 melanoma 101% | M14 melanoma 86.9% | HCT-15 colon 138% | HT29 colon 106% | SNB-75 CNS 81.3% | SNB-19 CNS 99.1% | U251 CNS 111% | PC-3 prostate 96.7% | SK-MEL-5 melanoma 96.1% | UACC-62 melanoma 85.9% | LOX IMVI melanoma 109% | SK-MEL-28 melanoma 110%
